# CD11b adhes inh: CD11b/CD18-fibrinogen binding inhibition | P05107+P11215 | K562 CD11b/CD18 adhesion to fibrinogen, ATPlite luminescence; Mn2+ added to activate the integrin | 0.54% of 93,000 active | inhibition, % at 10 µM;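 active means primary inhibition of 50% or more at 10 µM, then 40% or more on retest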
# CYP2C9 activ: increases human cytochrome P450 2C9 activity. 1.4% of 96,000 active. activation factor at 5 µM. recombinant CYP2C9, luciferin-H conversion, luminescence; stronger effect = higher value; factor 1 = untreated enzyme, 0 = blocked;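 active means activation factor of 2 or more for CYP2C9 at a 5 µM dose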;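 further: 0 = sulfaphenazole-blocked wells and 1 = vehicle-only wells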
# Target sequence (P11712 whole entry, looked up): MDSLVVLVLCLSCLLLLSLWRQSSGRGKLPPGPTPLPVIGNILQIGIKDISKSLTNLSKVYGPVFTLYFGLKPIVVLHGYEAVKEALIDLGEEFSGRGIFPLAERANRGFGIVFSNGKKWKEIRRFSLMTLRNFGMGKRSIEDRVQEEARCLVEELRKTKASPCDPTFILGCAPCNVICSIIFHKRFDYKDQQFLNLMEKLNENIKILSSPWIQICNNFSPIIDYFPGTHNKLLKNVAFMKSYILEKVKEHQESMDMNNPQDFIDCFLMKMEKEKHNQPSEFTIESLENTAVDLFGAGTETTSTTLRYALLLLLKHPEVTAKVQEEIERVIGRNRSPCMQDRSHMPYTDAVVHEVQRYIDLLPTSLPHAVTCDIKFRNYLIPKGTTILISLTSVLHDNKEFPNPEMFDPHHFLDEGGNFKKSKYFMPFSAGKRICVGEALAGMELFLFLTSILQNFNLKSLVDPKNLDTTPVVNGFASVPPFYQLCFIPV
# CD11b adhes enh: increases human CD11b/CD18 adhesion to fibrinogen; K562 CD11b/CD18 adhesion to fibrinogen, ATPlite luminescence; 0.07% of 93,000 active; activation, % at 10 µM;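 active means 10 µM primary screen giving 50% or more activity, confirmed by 40% or more on retest at that dose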
# CYP2C9 inh: blocks human cytochrome P450 2C9; AID 777; P11712; CYP2C9 Supersomes, luciferin-H conversion, luminescence; 20% of 96,000 active; inhibition, % at 5 µM;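 active means blocking of liver enzyme CYP2C9 beyond about 50% at 5 µM, limit read from the data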
# CYP2C19 act: activators of human cytochrome P450 2C19; P33261; recombinant CYP2C19, luciferin-H EGE luminescence; stronger effect = higher value; 0 = fully inhibited enzyme, 1 = untreated enzyme; activation factor at 5 µM; 96,000 tested, under 10 active; AID 1025;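 active means activation factor of at least 2 at 5 µM in the primary screen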;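 further: 0 = wells with 2.5 mM tranylcypromine and 1 = vehicle-only wells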
# CYP2C19 inh: inhibitors of human CYP2C19; inhibition, % at 5 µM; AID 778; CYP2C19 Supersomes, luciferin-H EGE luminescence, 30 min; 21% of 96,000 active; P33261;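 active means CYP2C19 inhibition above a set limit at 5 µM in the primary screen, cut at about 50% in these data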;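 further: plate controls were negative control wells for no effect and 2.5 mM tranylcypromine positive control for full effect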
# * hit, by the source's call; x = no result given. Hits are enriched below; roughly 28% of the tested compounds scored in any of these assays.
SMILES,CD11b adhes inh,CYP2C9 activ,CD11b adhes enh,CYP2C9 inh,CYP2C19 act,CYP2C19 inh
CSc1ccccc1NC(=O)c1cccnc1,-48,1.1,3,-13,1.1,-8
CCOc1cc(CNc2ccc(Br)cc2)cc(Br)c1OCC(=O)NC(C)(C)C,31,0.1,1,89*,0.8,21
CCCOc1ccc(S(=O)(=O)n2cc(Br)c(=O)[nH]c2=O)cc1,8,0,-6,98*,0.7,27
OC1(c2cccc(C(F)(F)F)c2)CCNCC1,-2,1.1,5,-11,1,2
O=C(CCC(=O)OCC(=O)c1ccc(-c2ccccc2)cc1)Nc1cccc(Cl)c1,-9,1,-2,3,1,1
Cc1ccc2c(C)nc(NC3=NCN(CCc4ccccc4)CN3)nc2c1,-1,1,0,-4,0.9,6
COc1ccc(CC(=O)NC2=NCCS2)cc1,1,1,-2,0,0.2,76*
COC(=O)CSc1nnc(-c2sc3cc(OC)ccc3c2Cl)n1C,12,1,-4,-4,0.4,56*
CCOc1ccc(OCC)c(NC(=O)C2CCN(c3ncccn3)CC2)c1,0,0.5,3,52*,0.7,30
COC(=O)c1cn(NC(=O)c2cnccn2)c(=O)c2ccccc12,-3,1,-3,1,1,0
Cc1ccc(NCc2nnc(SCC(=O)c3ccc4c(c3)OCCO4)o2)c(C)c1,-7,1,0,-4,1,-1
CN1C(=O)C(O)(C2COC(C)(C)CC2=O)c2cc(Br)ccc21 (configuration not stated),1,1,5,-5,0.5,54*
CC(NC(=O)C(C)(C)C)c1nc2ccccc2n1C (configuration not stated),-8,1.3,2,-26,1.1,-7
CN(C)C(=O)COC(=O)c1cc(Cl)cc(Cl)c1N,-1,1.3,-3,-29,0.7,26
Cc1ccc(Nc2nc3nonc3[nH]c2=O)cc1C,100*,0.4,-11,58*,1.1,-9
O=C(NCCCN1CCCC1=O)c1csc2ccccc12,-5,1.3,1,-26,1,3
C=CCn1c(CNC(=O)c2cccs2)nnc1SCC(=O)c1ccc(Br)cc1,x,0.4,x,61*,0.5,46
CN(C)S(=O)(=O)N1CCN(CC(=O)Nc2cc(Cl)ccc2Cl)CC1,-22,0.7,1,29,0.3,72*
O=C(CNC(=O)c1cccs1)NCCN1CCC(Cc2ccccc2)CC1,23,x,5,x,x,x
CCOC(=O)c1sc2nccc(N(C)C)c2c1N=CNOC,-24,0.5,-4,50*,0.9,6
O=C1CC(NCc2cccs2)C(=O)N1c1ccc(Cl)cc1 (configuration not stated),66*,1,-2,-3,0.6,42
COCCn1nnnc1C(c1cccs1)N1CCN(c2cc(C)ccc2C)CC1 (configuration not stated),-12,0.4,10,62*,0.6,38
COc1ccc(C2C(C(=O)OCC3CCCO3)=C(C)NC3=C2C(=O)CC(c2ccco2)C3)cc1O (configuration not stated),x,0.7,x,33,0.8,18
Cc1cccc(C(=O)NC2CC3CCCC(C2)N3S(=O)(=O)c2ccccc2)c1 (configuration not stated),-49,0.1,-1,91*,0,97*
N#Cc1c(SCC(=O)Nc2ccccc2)nsc1SCC(=O)Nc1ccccc1,8,x,31,x,x,x
SMILES,CD11b adhes inh,CYP2C9 activ,CD11b adhes enh,CYP2C9 inh,CYP2C19 act,CYP2C19 inh
CCn1c(SCc2ccc(Cl)cc2Cl)nc2nc3c(cc2c1=O)CCCC3,x,0.6,x,43,0.9,8
Cc1cccc(-n2ccnc2SCC(=O)Nc2nccs2)c1,7,0.5,-4,49,0.4,60*
CS(=O)(=O)N(CC(=O)N1CCN(c2ccccc2F)CC1)c1ccc2c(c1)OCCO2,3,0.7,-7,28,0.7,35
N=c1c2c3c(sc2nc2n1CCC2)CCCC3,-3,1.1,-1,-6,1.2,-18
CC(=O)c1cccc(NC(=O)CN(c2ccc(C)cc2)S(=O)(=O)c2cccc3nonc23)c1,1,0.3,-4,72*,0.5,46
COC(=O)c1ccccc1NC(=O)c1ccc(COc2cccc3ccccc23)o1,3,0.4,-5,58*,0.7,33
CCN1CCN(S(=O)(=O)Cc2ccccc2)CC1,0,1.5,-1,-49,0.5,52*
CCCC(=O)N(CCc1ccc(OC)cc1)Cc1nc2ccccc2c(=O)[nH]1,8,0.8,-4,20,0.7,31
O=c1[nH]n(Cc2ccccc2)c(=O)c2ccccc12,x,0.6,x,41,0.3,72*
COC(=O)c1cc(=O)nc2sc3ccccc3n12,-6,0.2,-3,81*,1,2
Cc1nn(C(C)C(=O)N2CCc3ccccc3C2)c(=O)c2cc3occc3n12 (configuration not stated),-2,1,-2,4,0.5,52*
CSc1cccc(NS(=O)(=O)c2ccc(F)cc2)c1,24,0.1,0,91*,0,96*
c1ccc(CNC2=NCCC2)nc1,-27,1.1,-1,-6,1,-1
O=C(Cc1ccccc1)Nc1ccc(N2CCCC2)cc1,3,0.9,7,14,0.8,24
Cc1c(OCC(=O)OC(C)(C)C)ccc2c3c(c(=O)oc12)CCC3,-5,1,-5,2,0.8,15
O=C1c2ccccc2C(=O)N1CCc1csc(-c2cccc(Cl)c2)n1,-42,1,2,2,0,99*
COc1ccc(F)cc1S(=O)(=O)NC1CCCC1,2,0.7,-4,32,0.2,80*
Cc1cc2cc(CCNC(=O)CC(C)(C)C)c(=O)[nH]c2cc1C,-8,1.2,1,-16,1.1,-11
